Experimental data from PubChem BioAssay AID1159580 (chemical genetic matrix, 2015).
Screen size: about 5,500 compounds; about 2,000 (36%) were called active. Roughly 18% stayed inconclusive and do not appear here. No stated cut-off is given here; in the data, active means normalized growth mostly below about 0.91 (no sharp cut-off); inconclusive means no clear call, values can overlap the other calls; inactive means mostly above about 0.92. This is one part of the list.

Test: chemical genetic growth profiling, strain panel (AID 1159580);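 further: tested at 20 µM; growth read once vehicle control cultures reached saturation at 30 °C; 1 = growth at the plate median or of vehicle wells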
Conditions: S. cerevisiae deletion strains, growth OD
[1] = locus YGR078C, strain PAC10, stronger effect = lower value
[2] = locus YNL322C, strain KRE1, stronger effect = lower value
[3] = locus YPL241C, strain CIN2, stronger effect = lower value
[4] = locus YDL101C, strain DUN1, stronger effect = lower value
[5] = locus YHR030C, strain SLT2, stronger effect = lower value

Measured: normalized growth

CCCCS(=N)(=O)CC[C@H](N)C(=O)O (some centres undefined)
inactive: locus YAL040C, strain CLN3, stronger effect = lower value 0.986 | locus YDR363W, strain ESC2, stronger effect = lower value 0.99 | locus YER002W, strain NOP16, stronger effect = lower value 1.01 | [1] 0.995 | locus YNL175C, strain NOP13, stronger effect = lower value 0.984 | locus YNL197C, strain WHI3, stronger effect = lower value 0.991 | locus YNL224C, strain SQS1, stronger effect = lower value 0.983 | [2] 0.994 | locus YOR083W, strain WHI5 (second series), stronger effect = lower value 0.977 | [3] 1

COc1ccc(C(=O)c2sc(Nc3ccccc3)nc2-c2ccccc2)cc1
inactive: locus YAL013W, strain DEP1, stronger effect = lower value 0.999 | locus YBR229C, strain ROT2, stronger effect = lower value 0.979 | locus YCL061C, strain MRC1, stronger effect = lower value 1 | [4] 1 | locus YDR150W, strain NUM1, stronger effect = lower value 1.01 | locus YEL061C, strain CIN8, stronger effect = lower value 0.96 | [1] 0.994 | [5] 0.907 | locus YHR087W, strain rtc3, stronger effect = lower value 0.958 | locus YJR043C, strain POL32, stronger effect = lower value 0.988 | locus YJR075W, strain HOC1, stronger effect = lower value 0.975 | locus YKL190W, strain CNB1, stronger effect = lower value 0.997 | locus YLR039C, strain RIC1, stronger effect = lower value 0.825 | locus YLR058C, strain SHM2 (second series), stronger effect = lower value 1.02 | locus YLR085C, strain ARP6, stronger effect = lower value 0.853 | locus YLR262C, strain YPT6, stronger effect = lower value 0.993 | locus YML094W, strain GIM5, stronger effect = lower value 0.927 | locus YMR219W, strain ESC1, stronger effect = lower value 0.976 | locus YMR263W, strain SAP30, stronger effect = lower value 0.971 | locus YMR307W, strain GAS1, stronger effect = lower value 0.925 | locus YNL153C, strain GIM3, stronger effect = lower value 1.03 | locus YNL298W, strain CLA4 (second series), stronger effect = lower value 0.953 | [2] 0.989 | locus YNR030W, strain Alg12, stronger effect = lower value 0.913 | locus YOL006C, strain TOP1, stronger effect = lower value 0.893 | locus YPL055C, strain LGE1, stronger effect = lower value 0.916 | [3] 0.898 | locus YPR135W, strain CTF4, stronger effect = lower value 0.857

COc1ccc2c(c1)CCc1sc(NC(=O)c3ccco3)nc1-2
inactive: locus YAR019C, strain CDC15, stronger effect = lower value 0.957 | locus YBL105C, strain PKC1, stronger effect = lower value 0.961 | locus YBR135W, strain CKS1, stronger effect = lower value 0.953 | locus YBR136W, strain MEC1, stronger effect = lower value 0.969 | locus YBR160W, strain CDC28, stronger effect = lower value 0.965 | locus YDL017W, strain CDC7, stronger effect = lower value 0.971 | locus YDL028C, strain MPS1, stronger effect = lower value 0.971 | [4] 0.993 | locus YDL108W, strain KIN28, stronger effect = lower value 0.947 | locus YDL132W, strain cdc53, stronger effect = lower value 0.97 | locus YDL214C, strain PRR2, stronger effect = lower value 0.901 | locus YDR052C, strain DBF4, stronger effect = lower value 0.969 | locus YDR054C, strain cdc34, stronger effect = lower value 0.955 | locus YDR226W, strain ADK1, stronger effect = lower value 0.957 | locus YDR477W, strain SNF1, stronger effect = lower value 0.889 | locus YER123W, strain YCK3, stronger effect = lower value 0.858 | locus YER133W, strain GLC7, stronger effect = lower value 0.872 | locus YFL009W, strain cdc4, stronger effect = lower value 0.963 | locus YFL029C, strain CAK1, stronger effect = lower value 0.959 | locus YFR003C, strain YPI1, stronger effect = lower value 0.964 | locus YFR019W, strain FAB1, stronger effect = lower value 0.996 | locus YFR028C, strain CDC14, stronger effect = lower value 0.95 | locus YGR040W, strain KSS1, stronger effect = lower value 0.872 | locus YGR052W, strain FMP48, stronger effect = lower value 0.94 | locus YGR092W, strain DBF2, stronger effect = lower value 0.803 | locus YHR079C, strain IRE1, stronger effect = lower value 0.952 | locus YHR082C, strain KSP1, stronger effect = lower value 0.918 | locus YHR205W, strain SCH9, stronger effect = lower value 0.921 | locus YIL147C, strain SLN1, stronger effect = lower value 0.957 | locus YJL095W, strain BCK1, stronger effect = lower value 0.895 | locus YJL128C, strain PBS2, stronger effect = lower value 0.934 | locus YJL157C, strain FAR1, stronger effect = lower value 0.889 | locus YJR016C, strain ILV3, stronger effect = lower value 0.961 | locus YJR066W, strain TOR1 (second series), stronger effect = lower value 0.872 | locus YJR066W, strain TOR1, stronger effect = lower value 0.924 | locus YKL048C, strain ELM1, stronger effect = lower value 0.959 | locus YKL067W, strain YNK1, stronger effect = lower value 0.92 | locus YKL101W, strain HSL1, stronger effect = lower value 0.941 | locus YKL193C, strain SDS22, stronger effect = lower value 0.95 | locus YKL203C, strain TOR2, stronger effect = lower value 0.951 | locus YLR133W, strain CKI1, stronger effect = lower value 0.93 | locus YLR403W, strain SFP1, stronger effect = lower value 0.915 | locus YML070W, strain DAK1, stronger effect = lower value 0.88 | locus YMR001C, strain CDC5, stronger effect = lower value 0.946 | locus YMR205C, strain PFK2 (second series), stronger effect = lower value 0.927 | locus YMR277W, strain FCP1, stronger effect = lower value 0.954 | locus YNL006W, strain LST8, stronger effect = lower value 0.967 | locus YNL020C, strain ARK1, stronger effect = lower value 0.928 | locus YNL161W, strain CBK1, stronger effect = lower value 0.96 | locus YNL183C, strain NPR1, stronger effect = lower value 0.938 | locus YNL207W, strain RIO2, stronger effect = lower value 0.96 | locus YNL222W, strain SSU72, stronger effect = lower value 0.957 | locus YNL307C, strain MCK1 (second series), stronger effect = lower value 0.94 | locus YOL078W, strain AVO1, stronger effect = lower value 0.961 | locus YOL136C, strain PFK27, stronger effect = lower value 0.882 | locus YOR061W, strain CKA2, stronger effect = lower value 0.887 | locus YOR119C, strain RIO1, stronger effect = lower value 0.865 | locus YOR231W, strain MKK1, stronger effect = lower value 0.932 | locus YOR329C, strain SCD5, stronger effect = lower value 0.969 | locus YPL031C, strain PHO85, stronger effect = lower value 0.828 | locus YPL153C, strain RAD53, stronger effect = lower value 0.845 | locus YPL204W, strain HRR25, stronger effect = lower value 0.896 | locus YPL209C, strain IPL1, stronger effect = lower value 0.968 | locus YPL256C, strain CLN2, stronger effect = lower value 0.918 | locus YPR025C, strain CCL1, stronger effect = lower value 0.953 | locus YPR106W, strain ISR1, stronger effect = lower value 0.969 | locus YPR111W, strain DBF20, stronger effect = lower value 0.967 | strain NNK1, stronger effect = lower value 0.973 | strain TSCII, stronger effect = lower value 0.959
active: [5] 0.757 | locus YLR113W, strain HOG1, stronger effect = lower value 0.823
